NRP1-CendR mod: modulators of CendR peptide binding to human neuropilin-1; AID 602438; 0.85% of 360,000 active; inhibition, % at 25 µM; O14786; FAM-RPARPAR peptide binding to NRP-1, fluorescence polarization;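 active means inhibition or corrected inhibition above about 18%, plus a signal ratio from 0.5 to 1.5, limit read from the data, passing the limit was not always enough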
FAS-TE inh: inhibitors of human fatty acid synthase thioesterase domain | recombinant FAS-TE, OMFH fluorogenic substrate, fluorescence endpoint | inhibition, % at 15 µM | 0.67% of 360,000 active;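 active means compounds whose normalised, plate-corrected inhibition of enzyme fluorescence in the single-dose primary screen is 50% or more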;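 further: 0% = DMSO with enzyme and 100% = substrate without enzyme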
CRFBP-R2 block: blocks CRF-induced signaling of the CRF-BP/CRF-R2 complex. inhibition, % at 11.8 µM. HEK293 CRF-R2/CRF-BP, CRF-induced calcium fluorescence. 0.59% of 350,000 active;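 active means inhibition of the ligand-induced calcium signal above about 50% at the single tested concentration, limit read from the data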
NadD inh: NadD (S. aureus) enzyme inhibition; purified NadD enzyme, colorimetric absorbance read-out; inhibition, % at 20 µM; 0.78% of 360,000 active; AID 602399; in the data active means inhibition above about 26%
Myeloid diff 2: promotes myeloid progenitor differentiation | ER-HoxA9 myeloid progenitors, lysozyme-GFP differentiation, flow cytometry | 1% of 360,000 active | calls only at 10 µM;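 active means normalized GFP-positive differentiation at or above the plate's own cutoff, the solvent-only control mean plus 3 SD; inconclusive means no clear call, values can overlap the other calls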;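 further: cells exposed to compound for four days before flow analysis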
NadD conf: NadD (S. aureus) inhibition, single concentration confirmation; shares compounds with NadD inh; purified S. aureus NadD, colorimetric enzyme assay; inhibition, % at 20 µM; 13% of 2,000 active; AID 624309; in the data active means inhibition mostly above about 42%, no sharp cut-off; inactive means mostly below about 42%
* = called active by the depositor; i = inactive; ? = inconclusive; · = not tested or not shown; + = active, no number. Hits are enriched below; roughly 3.6% of the tested compounds scored in any of these assays.

SMILES	NRP1-CendR mod	FAS-TE inh	CRFBP-R2 block	NadD inh	Myeloid diff 2	NadD conf
CCc1ccc(NC2CC(=O)N(CCc3ccc(OC)c(OC)c3)C2=O)cc1 (stereo not given)	0	0	18	-5	i	·
COc1ccc(N2CCN(Cc3nc(N)nc(Nc4ccccc4OC)n3)CC2)cc1	11	-5	10	6	i	·
NS(=O)(=O)c1ccc(NC(=S)NCc2ccccc2)cc1	-2	-8	32	-8	i	·
CCCCNC(=O)C1(C)CCCCN1Cc1ccc(-c2ccccc2)cc1 (stereo not given)	6	17	·	-2	i	·
N=C(N)n1c(N)nc2ccccc2c1=O	4	-1	-11	-4	i	·
O=C(Nc1cc(S(=O)(=O)Nc2ccc(Cl)cc2)ccc1O)c1ccc(S(=O)(=O)N2CCCCCC2)cc1	1	-13	-2	44*	i	34
COC(=O)c1ccc2c(c1)N(Cc1nc(-c3ccc(Cl)cc3)oc1C)C(=O)C1CCCN21 (stereo not given)	-31	13	-14	45*	i	19
CC(C)C(NC(=O)c1ccc(F)cc1)C(=O)N1CCC1 (stereo not given)	0	-6	-1	6	i	·
CN(CC(=O)Nc1ccc(F)cc1)C(=O)c1cc(-c2ccco2)nc2ccccc12	-35	6	-10	41*	i	26
O=C(Cn1cccc1C(=O)c1ccccc1)NCc1ccccc1	-7	2	11	10	i	·
Cc1oc2ccc(NS(=O)(=O)c3ccc(C(C)(C)C)cc3)cc2c1C(=O)Nc1ccccc1	-4	25	-1	33*	i	34
CCCNc1c(F)c(F)c2c(C)c3ccccc3nc2c1F	131	-24	-6	39*	+	17
COc1ccc(CCNS(=O)(=O)c2ccc(-n3cnnn3)cc2)cc1OC	4	-2	5	-1	i	·
O=C(CSc1nnc(-c2ccc3c(c2)OCO3)o1)Nc1ncc(C(F)(F)F)cc1Cl	-27	13	-42	34*	i	5
Cc1cc2cc(CNS(=O)(=O)c3ccc4ccccc4c3)ccc2n1C	0	-5	-16	35*	i	34
Cn1c(C(=O)N2CCCC2)cc2c(=O)n(C)c3ccccc3c21	-10	-4	19	3	i	·
O=C1OC(c2ccc3c(c2)OCO3)N(C(=O)c2ccc(Cl)c(Cl)c2)c2ccccc21 (stereo not given)	8	27	-6	8	i	·
Cc1ccc(-c2nc3c4ccccc4ccn3c2Cc2ccccc2C(F)(F)F)cc1	-24	20	·	31*	i	18
O=c1oc2ccccc2cc1-c1csc(Nc2nc3c(F)cccc3s2)n1	-13	-4	-1	57*	i	1
Cc1ccccc1OC(C)C(=O)NCCC1=CCCCC1 (stereo not given)	-16	10	-11	-7	·	·
COc1ccccc1-c1cc2nc(-c3ccccc3)cc(N3CCN(C(=O)c4ccco4)CC3)n2n1	-8	34	-3	41*	i	31
Cc1c(C(=O)N2CC3(CC(c4cccc(NC(=O)CC(c5ccccc5)c5ccccc5)c4)=NO3)C[C@@H]2C(N)=O)cc([N+](=O)[O-])cc1[N+](=O)[O-] (stereo not given in full)	22	37	7	30*	i	48*
COc1ccc(NS(=O)(=O)c2cc(NC(=O)/C=C/c3cc(OC)ccc3OC)ccc2N2CCCCC2)cc1	0	44	5	39*	i	13
CON=C1C=C(C)C(=O)C(C)=C1C	-4	-6	17	-1	i	·
CC1(c2ccccc2)CC(C)(C)n2c(O)c(C3=NC(=S)NC3=O)c3cccc1c32 (stereo not given)	26*	0	-5	33*	i	-1
SMILES	NRP1-CendR mod	FAS-TE inh	CRFBP-R2 block	NadD inh	Myeloid diff 2	NadD conf
Cc1ccc(C)c(S(=O)(=O)N2CCC(c3nc4c(nnn4Cc4ccc5c(c4)OCCO5)c(=O)[nH]3)CC2)c1	2	70*	26	46*	i	10
Cc1ccccc1N1CCN(C2CCCN(C(=O)CSc3ccccn3)C2)CC1 (stereo not given)	-3	-3	1	-5	i	·
CN1CCCc2cc(C=O)ccc21	1	-8	-15	-4	i	·
Cc1ccc(NC(=O)COC(=O)c2cc(Cl)ccc2[N+](=O)[O-])c(C)c1	-6	16	-5	-6	i	·
O=C(N/N=C/c1ccc(Cl)c([N+](=O)[O-])c1)c1cc(-c2ccc3c4c(cccc24)CC3)n[nH]1	7	10	-23	51*	i	1
CCC(C)(C)C1CCC2(CC1)NC(=O)N(CC(=O)NC(C)CCc1ccccc1)C2=O (stereo not given)	6	2	-29	48*	i	-21
Cc1ccc(Cl)cc1NC(=O)Nc1cccs1	-7	-8	19	-1	i	·
CCCNC(=O)c1ccc(N2CCC3(CC2)CC(c2cccc(Br)c2)=NO3)c(NC(=O)c2ccc(Cl)c([N+](=O)[O-])c2)c1	4	17	4	30*	?	-7
CC(C)S(=O)(=O)c1cnc(-c2ccccn2)nc1N	0	-2	8	-2	i	·
CC(C)OCCCn1c(=N)c(C(N)=S)cc2c(=O)n3ccccc3nc21	-26	-18	-4	26*	+	9
CC1(C)C2CCC(CN=C(N)CSS(=O)(=O)O)C1C2 (stereo not given)	16	-121	-19	4	i	·
Brc1ccc(-c2ccc(/C=N/Nc3nncc(-c4ccccc4)n3)o2)cc1	-8	-11	-5	29*	i	9
COc1ccc(S(=O)(=O)N(C)C[C@@H]2OCc3cn(nn3)CCCC(=O)N([C@H](C)CO)C[C@H]2C)cc1	18	-16	·	-5	i	·
COc1ccc2oc(C(=O)Nc3nc(-c4ccccn4)cs3)c(C)c2c1	-31	8	-5	34*	i	2
CN(CC(=O)Nc1cccnc1)S(=O)(=O)c1ccc(Br)cc1	7	-2	2	-1	i	·
O=C(Nc1cccc(S(=O)(=O)NCc2ccco2)c1)c1cc(-c2ccccc2)nc2ccccc12	5	35	-60	35*	i	32
COc1cc(/C=N/NC(=O)c2ccncc2)ccc1OC(C)=O	4	-3	2	6	i	·
CCCn1c(CN(C)Cc2ccccc2)nc2c1c(=O)n(C)c(=O)n2C	-2	-4	-1	-3	i	·
Cc1nn(-c2ccccc2)c(Cl)c1/C=N/NC(=O)c1ccccc1F	3	3	-5	-9	i	·
O=C1Nc2cc(C(=O)NCCN3CCCCCC3)ccc2S/C1=C\c1ccccc1	-1	-8	-6	44*	i	-17
COc1cccc(/C=N\NC(=O)c2ccc(Cn3cc(Br)c([N+](=O)[O-])n3)o2)c1O	4	16	37	21	i	·

Screening results from PubChem.
